The text below walks through data of PubChem BioAssay (NCATS).

Test [1] deals with Estrogen receptor (Homo sapiens) (UniProt P03372). As to the kind of experiment: qHTS assay for small molecule agonists of estrogen receptor alpha signaling (AID 588514; calls by dose curve;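 note: 0% = vehicle only and 100% = reference agonist; nearly all actives have a fitted effect of over 70% in size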). Put shortly:
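ER-alpha-UAS-bla GripTite HEK 293 cells in medium with 2% charcoal/dextran-treated FBS were treated with compound titrations at 37 C for 18 hrs; beta-lactamase reporter read by CCF4 fluorescence after 2 hrs at RT.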

Test [2] addresses Glucocorticoid receptor (Homo sapiens) (UniProt P04150). Nature of the test: qHTS assay for small molecule antagonists of glucocorticoid receptor signaling (AID 588533; active = well fitted inhibition curve with a large enough effect in the signal ratio, with a control signal flat, not every such curve was filed as active; the % refers to the signal ratio;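 note: cells stimulated with 2 nM dexamethasone as agonist; % is set by controls: 0 for no effect and ±100 for the full control effect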). The method, boiled down:
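Antagonist-mode qHTS: compound titrations added to GRE-bla HeLa cells, then dexamethasone 2 nM final; 18 h, 37 C. CCF4 FRET fluorescence normalized to dexamethasone and DMSO; IC50 from Hill fit.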

Test [3] has as its target Thyroid hormone receptor beta (Homo sapiens) (UniProt P10828). Nature of the test: qHTS assay for small molecule agonists of thyroid hormone receptor beta signaling (AID 588545; calls by dose curve). The method, boiled down: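 Agonist activity was read as beta-lactamase CCF4 fluorescence (405 ex, 460/530 em), scaled between DMSO (0%) and 10 nM T3 (100%), then Hill-fitted for EC50 and efficacy. HEK 293 TR-UAS-bla cells in 2% charcoal/dextran FBS medium were exposed 18 h at 37 C.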

Test [4] can be described thus: qHTS assay for environmental chemicals that activate the Aryl hydrocarbon Receptor (AhR) signaling pathway (AID 651777). Note: % of control where 0% means no effect; nearly all actives have a fitted effect of over 15% in size. The following applies: 1A2-DRE human hepatoma cells, luciferase, 24 h; activation: stronger effect = higher value. Put shortly:
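Measured luciferase activity, read 30 min after One-Glo addition at room temperature, from human hepatoma cells bearing a dioxin response element–CYP1A2 promoter reporter and exposed to compound for 24 hr at 37 C.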

Test [5] concerns the target Peroxisome proliferator-activated receptor alpha (Homo sapiens) (UniProt Q07869). As to the kind of experiment: qHTS assay for small molecule agonists of the peroxisome proliferator-activated receptor alpha (PPARalpha) signaling pathway (AID 651778). Note: % of control where 0% means no effect. The following applies: PathHunter PPARalpha complementation, chemiluminescence, 6 h; max response: stronger effect = higher value. Put shortly:
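Cells plated at 2,000/well and held overnight at 37 C, 5% CO2, then compound added by pin tool for 6 hr; after PathHunter detection reagent and 60 min at room temperature, chemiluminescence from enzyme complementation was read.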
(In general: Quantitative high-throughput screening tests each substance at several concentrations.)

Test [6] is described as follows: qHTS assay for small molecule agonists of the antioxidant response element (ARE) signaling pathway measured by Nrf2-dependant transcriptional activity - cell viability counter screen (AID 720653; active = well fitted curve in the direction sought with a large enough effect in the repeat runs; an effect the other way counts as inactive or inconclusive; note: % is set by controls: 0 for no effect and ±100 for the full control effect). The following applies: ARE-bla HepG2 viability, CellTiter-Glo ATP luminescence, 16 h; max response: stronger effect = lower value. The method, boiled down:
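ARE-bla HepG2 cells (2,000/well) rested 5 hrs at 37C/5% CO2, then exposed to compounds in DMSO for 16 hrs. Viability was read in the same wells as intracellular ATP by luminescence, 30 min at room temperature after reagent addition.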

A short description of test [7]: qHTS assay for cell viability of HEK293 cells (AID 743288). Note: % is set by controls: 0 for no effect and ±100 for the full control effect; nearly all actives have a fitted effect of over 50% in size. The following applies: ATP luminescence (CellTiter-Glo), 18 h; max response: stronger effect = lower value. Put shortly:
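Environmental chemicals tested in qHTS format against parental HEK293 cells; 18 h treatment, 37 C; read-out ATP luminescence (CellTiter-Glo), 30 min RT development.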

Test [8] is described as follows: qHTS assay for cell viability of the p53RE-bla HCT-116 cell line (AID 743292). Note: nearly all actives have a fitted effect of over 55% in size. Note: potency is the fitted concentration of half-maximal effect. Put shortly: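 Intracellular ATP of p53RE-bla HCT-116 cells measured by luciferase luminescence following 16 h compound incubation at 37 C; DMSO-only wells served as vehicle controls.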
The target in test [9] is Peroxisome proliferator-activated receptor delta (Homo sapiens) (UniProt Q03181). As to the kind of experiment: qHTS assay for small molecule agonists of peroxisome proliferator-activated receptor delta signaling (AID 588534; calls by dose curve;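 note: 0% = DMSO basal wells and 100% = positive control agonist at 10 µM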). Put shortly:
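Cell-based beta-lactamase reporter assay run in agonist mode: cells seeded and incubated 5 hrs at 37 C, compounds added and incubated 18 hrs at 37 C. CCF4 dye fluorescence read after 2 hrs at RT; EC50 and efficacy from Hill fits.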

Test [10] can be described thus: qHTS assay for small molecule antagonists of peroxisome proliferator-activated receptor delta signaling (AID 588535; active = well fitted inhibition curve with a large enough effect in the signal ratio, with a control signal flat, not every such curve was filed as active; the % refers to the signal ratio;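 for max response: cells co-treated with a PPAR-delta agonist as stimulator during compound exposure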). The following applies: HEK293T PPARd-UAS-bla, beta-lactamase FRET ratio, 18 h; 460 nm channel. Put shortly:
(§1)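 GeneBLAzer PPAR-delta-UAS-bla HEK293T cells in medium with 2% charcoal/dextran FBS were preincubated 5 hrs at 37 C, then given compounds, incubated 18 hrs at 37 C, and read by CCF4 beta-lactamase fluorescence; IC50 from Hill fits.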

The target in test [11] is Peroxisome proliferator-activated receptor delta (Homo sapiens) (UniProt Q03181). The test is described as above. The method, boiled down:
as §1

In test [12] the target is Vitamin D3 receptor (Homo sapiens) (UniProt P11473). As to the kind of experiment: qHTS assay for small molecule antagonists of vitamin D receptor signaling (AID 588541; calls by dose curve;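 note: receptor activated by calcitriol during compound treatment; series mostly up to about 77 µM; % is set by controls: 0 for no effect and ±100 for the full control effect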). Put shortly:
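VDR-UAS-bla HEK293T cells (2000/well, 2% charcoal-stripped FBS) were treated with titrated compounds plus 1-alpha,25-dihydroxyvitamin D3 (50 nM or 3 nM final) for 16 h at 37 C. CCF4 beta-lactamase fluorescence was read; Hill fits gave IC50.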

Test [13] is described as follows: qHTS assay for small molecule antagonists of retinoid X receptor alpha signaling (AID 588546; active = well fitted inhibition curve with a large enough effect in the signal ratio, with a control signal flat, not every such curve was filed as active; the % refers to the signal ratio;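 note: cells stimulated with 9-cis-retinoic acid as agonist; % is set by controls: 0 for no effect and ±100 for the full control effect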). The conditions noted are these: HEK293T RXRa-UAS-bla, beta-lactamase ratio, antagonist mode; measured here: W530 green channel, cytotoxicity proxy. Put shortly: (§2)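 Beta-lactamase reporter inhibition, read as CCF4 fluorescence ratio (ex 405, em 460/530 nm) after 2 h at RT. HEK293T UAS-bla cells, 2500/well, were stimulated with 9-cis-RA at 500 or 100 nM final alongside test compound for 18 h at 37 C.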

Test [14] deals with Retinoic acid receptor RXR-alpha (Homo sapiens) (UniProt P19793). Described as above. The following applies: HEK293T RXRa-UAS-bla, beta-lactamase ratio, antagonist mode. Put shortly: as §2
Test [15] has as its target Thyroid hormone receptor beta (Homo sapiens) (UniProt P10828). As to the kind of experiment: qHTS assay for small molecule antagonists of thyroid hormone receptor beta signaling (AID 588547; active = well fitted inhibition curve with a large enough effect in the signal ratio, with a control signal flat, not every such curve was filed as active; the % refers to the signal ratio). The conditions noted are these: TR-UAS-bla HEK293, beta-lactamase ratio, antagonist mode, 18 h. Put shortly:
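TR-UAS-bla GripTite HEK293 cells in 2% charcoal/dextran FBS medium were preincubated 4 h at 37 C, given compound (0.59 nM to 92 uM) plus 0.4 nM T3 (final) for 18 h, then CCF4 for 2 h at RT; Hill fit gave IC50.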

Test [16] can be described thus: qHTS assay for small molecule activators of the p53 signaling pathway (AID 651743; active = well fitted activation curve with a large enough effect in the signal ratio, not every such curve was filed as active; the % refers to the signal ratio; note: series mostly up to about 92 µM; % of control where 0% means no effect). The conditions noted are these: HCT-116 p53RE-bla, beta-lactamase FRET ratio, 16 h; activation: stronger effect = higher value. Put shortly: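 p53RE-bla HCT-116 cells with a stably integrated beta-lactamase reporter under p53 response elements were plated, rested 5 hours at 37 C/5% CO2, then exposed to compounds in DMSO for 16 hours at 37 C. LiveBLAzer B/G FRET substrate was read after 2 hours at room temperature.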

Test [17] can be described thus: qHTS assay for small molecule activators of the nuclear factor-kappa B (NF-kB) signaling pathway (AID 651749; active = well fitted activation curve with a large enough effect in the signal ratio; the % refers to the signal ratio; note: series mostly up to about 77 µM; % of control where 0% means no effect). The conditions noted are these: NF-kB-bla ME-180 cells, beta-lactamase FRET ratio, 16 h; activation: stronger effect = higher value. The method, boiled down: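 ME-180 cells stably carrying a beta-lactamase reporter under an NF-kB response element were exposed to compound or DMSO vehicle for 16 hr at 37C, 5% CO2. Pathway activation was read by FRET, since reporter expression disrupts FRET.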

The nature of test [18]: qHTS assay for small molecule agonists of the antioxidant response element (ARE) signaling pathway measured by Nrf2-dependant transcriptional activity (AID 720636; active = well fitted curve in the direction sought with a large enough effect in the repeat runs; an effect the other way counts as inactive or inconclusive;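 note: HepG2 cells with an ARE-driven luciferase reporter; % of control where 0% means no effect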). The method, boiled down:
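In HepG2 cells engineered with an Nrf2-responsive luciferase gene, ARE induction was quantified as luminescence after 16 hr compound treatment at 37 C.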

The target in test [19] is Nuclear receptor subfamily 1 group I member 2 (Rattus norvegicus) (UniProt Q9R1A7). As to the kind of experiment: qHTS assay for small molecule activators of the rat pregnane X receptor (rPXR) signaling pathway (AID 651751; call rule not given here; note: 0% is about no effect). The following applies: rPXR reporter cells, luciferase (One-Glo), 24 h.
Test [20] concerns the target Retinoic acid receptor RXR-alpha (Homo sapiens) (UniProt P19793). Nature of the test: qHTS assay for small molecule agonists of retinoid X receptor alpha signaling (AID 588544; calls by dose curve;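 note: 0% = DMSO basal wells and 100% = reference agonist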).

“And” between values parts separate entries of the source, which are not always exact repeats. Equal values may be shown once. Inconclusive results are not listed. The source made the active and inactive calls. Unless noted, calls come from the whole dose curve; as a rule, active = well fitted curve in the direction sought with a large enough effect; inconclusive = small, poorly fitted or top-dose-only effect, or another doubt; inactive = no such curve, though single readings can be large; an effect the other way counts as inactive or inconclusive.

Glucocorticoid receptor (Homo sapiens), sequence (P04150 whole entry, looked up): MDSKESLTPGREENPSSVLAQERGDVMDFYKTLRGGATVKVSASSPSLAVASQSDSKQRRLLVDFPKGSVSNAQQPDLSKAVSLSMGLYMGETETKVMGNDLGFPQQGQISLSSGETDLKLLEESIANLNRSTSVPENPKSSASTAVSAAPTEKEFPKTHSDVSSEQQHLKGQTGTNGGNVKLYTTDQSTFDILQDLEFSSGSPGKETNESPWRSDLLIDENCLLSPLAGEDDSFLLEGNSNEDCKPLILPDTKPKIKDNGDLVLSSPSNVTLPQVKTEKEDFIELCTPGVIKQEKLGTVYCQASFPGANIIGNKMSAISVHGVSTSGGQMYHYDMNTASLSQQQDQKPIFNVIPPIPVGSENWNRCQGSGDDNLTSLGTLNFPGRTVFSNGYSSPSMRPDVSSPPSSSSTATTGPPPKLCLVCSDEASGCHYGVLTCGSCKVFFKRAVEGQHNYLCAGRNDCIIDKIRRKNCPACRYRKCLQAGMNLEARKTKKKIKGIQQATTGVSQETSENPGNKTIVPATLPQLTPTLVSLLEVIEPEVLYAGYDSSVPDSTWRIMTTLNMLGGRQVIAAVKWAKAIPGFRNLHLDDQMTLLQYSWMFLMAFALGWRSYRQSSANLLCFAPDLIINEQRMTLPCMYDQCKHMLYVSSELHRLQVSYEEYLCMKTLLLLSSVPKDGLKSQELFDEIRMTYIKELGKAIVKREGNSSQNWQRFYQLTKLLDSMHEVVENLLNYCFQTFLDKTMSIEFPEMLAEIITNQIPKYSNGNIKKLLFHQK
Estrogen receptor (Homo sapiens), sequence (P03372 whole entry, looked up): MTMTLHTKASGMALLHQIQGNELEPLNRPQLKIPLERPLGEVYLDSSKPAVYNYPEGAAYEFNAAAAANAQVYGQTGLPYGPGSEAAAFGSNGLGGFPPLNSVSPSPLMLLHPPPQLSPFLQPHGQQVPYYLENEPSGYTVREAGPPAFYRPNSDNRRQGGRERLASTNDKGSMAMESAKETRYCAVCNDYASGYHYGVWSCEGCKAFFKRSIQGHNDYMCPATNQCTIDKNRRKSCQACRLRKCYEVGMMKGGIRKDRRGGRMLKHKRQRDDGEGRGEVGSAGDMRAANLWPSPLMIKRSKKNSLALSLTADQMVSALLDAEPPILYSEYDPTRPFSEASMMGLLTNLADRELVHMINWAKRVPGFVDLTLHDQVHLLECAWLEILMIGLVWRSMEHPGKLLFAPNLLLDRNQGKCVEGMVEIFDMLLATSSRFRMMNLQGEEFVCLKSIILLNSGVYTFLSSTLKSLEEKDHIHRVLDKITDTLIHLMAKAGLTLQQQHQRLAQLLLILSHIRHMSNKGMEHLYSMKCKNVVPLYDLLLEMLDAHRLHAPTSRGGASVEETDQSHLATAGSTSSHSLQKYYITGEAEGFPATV
Nuclear receptor subfamily 1 group I member 2 (Rattus norvegicus), sequence (Q9R1A7 whole entry, looked up): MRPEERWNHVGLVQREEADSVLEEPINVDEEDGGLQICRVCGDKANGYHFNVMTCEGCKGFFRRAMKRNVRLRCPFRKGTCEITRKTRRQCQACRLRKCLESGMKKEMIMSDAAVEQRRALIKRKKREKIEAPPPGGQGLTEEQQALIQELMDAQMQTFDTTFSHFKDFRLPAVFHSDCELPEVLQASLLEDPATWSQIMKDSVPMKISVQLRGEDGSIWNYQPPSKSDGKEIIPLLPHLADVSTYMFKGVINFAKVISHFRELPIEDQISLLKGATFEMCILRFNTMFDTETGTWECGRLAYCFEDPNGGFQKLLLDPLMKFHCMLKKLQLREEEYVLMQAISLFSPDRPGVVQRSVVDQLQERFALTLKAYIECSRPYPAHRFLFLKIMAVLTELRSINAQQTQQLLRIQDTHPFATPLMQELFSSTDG
Retinoic acid receptor RXR-alpha (Homo sapiens), sequence (P19793 whole entry, looked up): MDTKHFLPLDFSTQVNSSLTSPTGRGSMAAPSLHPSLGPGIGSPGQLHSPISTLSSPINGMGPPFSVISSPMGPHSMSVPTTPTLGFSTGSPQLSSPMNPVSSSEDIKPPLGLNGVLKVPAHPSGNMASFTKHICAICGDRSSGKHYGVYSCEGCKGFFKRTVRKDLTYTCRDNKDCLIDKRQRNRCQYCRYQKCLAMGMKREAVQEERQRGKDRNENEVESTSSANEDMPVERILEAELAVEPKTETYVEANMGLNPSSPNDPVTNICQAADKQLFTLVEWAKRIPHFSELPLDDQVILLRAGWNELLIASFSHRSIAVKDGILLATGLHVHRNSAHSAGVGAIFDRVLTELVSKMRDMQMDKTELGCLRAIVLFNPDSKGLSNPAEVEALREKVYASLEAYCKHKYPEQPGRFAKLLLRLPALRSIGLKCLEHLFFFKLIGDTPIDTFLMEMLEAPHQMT
Peroxisome proliferator-activated receptor delta (Homo sapiens), sequence (Q03181 whole entry, looked up): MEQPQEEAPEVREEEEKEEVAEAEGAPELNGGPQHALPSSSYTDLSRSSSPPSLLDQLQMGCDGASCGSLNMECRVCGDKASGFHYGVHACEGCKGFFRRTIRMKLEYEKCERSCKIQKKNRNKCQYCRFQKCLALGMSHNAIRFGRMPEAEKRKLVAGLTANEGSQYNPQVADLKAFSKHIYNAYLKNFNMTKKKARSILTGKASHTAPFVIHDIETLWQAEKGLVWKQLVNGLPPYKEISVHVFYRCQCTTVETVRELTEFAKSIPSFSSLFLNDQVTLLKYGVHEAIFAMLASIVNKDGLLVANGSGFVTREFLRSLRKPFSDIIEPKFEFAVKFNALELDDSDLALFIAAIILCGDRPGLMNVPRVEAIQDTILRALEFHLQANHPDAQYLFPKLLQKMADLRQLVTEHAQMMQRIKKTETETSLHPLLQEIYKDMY
Thyroid hormone receptor beta (Homo sapiens), sequence (P10828 whole entry, looked up): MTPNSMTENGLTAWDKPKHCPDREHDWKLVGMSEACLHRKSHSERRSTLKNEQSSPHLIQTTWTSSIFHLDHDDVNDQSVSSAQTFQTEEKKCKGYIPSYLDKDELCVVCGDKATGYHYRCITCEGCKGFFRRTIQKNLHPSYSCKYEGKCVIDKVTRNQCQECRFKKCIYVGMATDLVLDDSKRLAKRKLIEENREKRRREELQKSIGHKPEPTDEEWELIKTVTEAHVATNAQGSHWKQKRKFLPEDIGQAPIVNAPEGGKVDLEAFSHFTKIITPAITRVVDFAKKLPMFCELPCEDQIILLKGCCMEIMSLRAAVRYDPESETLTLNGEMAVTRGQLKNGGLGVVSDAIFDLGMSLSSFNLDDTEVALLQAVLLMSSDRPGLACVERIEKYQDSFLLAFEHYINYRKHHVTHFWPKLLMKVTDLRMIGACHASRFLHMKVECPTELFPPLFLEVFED
Peroxisome proliferator-activated receptor alpha (Homo sapiens), sequence (Q07869 whole entry, looked up): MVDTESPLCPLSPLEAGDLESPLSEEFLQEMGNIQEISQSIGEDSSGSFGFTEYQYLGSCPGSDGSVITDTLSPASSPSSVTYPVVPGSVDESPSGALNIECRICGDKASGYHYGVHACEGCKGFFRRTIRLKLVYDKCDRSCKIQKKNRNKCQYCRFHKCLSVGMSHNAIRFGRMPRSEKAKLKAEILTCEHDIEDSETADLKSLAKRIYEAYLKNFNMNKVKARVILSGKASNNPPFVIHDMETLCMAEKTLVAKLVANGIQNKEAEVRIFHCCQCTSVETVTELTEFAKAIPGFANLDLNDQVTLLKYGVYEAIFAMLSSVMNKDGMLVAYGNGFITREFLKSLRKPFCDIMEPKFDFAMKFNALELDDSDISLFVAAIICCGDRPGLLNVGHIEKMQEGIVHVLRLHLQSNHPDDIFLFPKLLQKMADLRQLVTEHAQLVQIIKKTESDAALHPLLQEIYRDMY
Vitamin D3 receptor (Homo sapiens), sequence (P11473 whole entry, looked up): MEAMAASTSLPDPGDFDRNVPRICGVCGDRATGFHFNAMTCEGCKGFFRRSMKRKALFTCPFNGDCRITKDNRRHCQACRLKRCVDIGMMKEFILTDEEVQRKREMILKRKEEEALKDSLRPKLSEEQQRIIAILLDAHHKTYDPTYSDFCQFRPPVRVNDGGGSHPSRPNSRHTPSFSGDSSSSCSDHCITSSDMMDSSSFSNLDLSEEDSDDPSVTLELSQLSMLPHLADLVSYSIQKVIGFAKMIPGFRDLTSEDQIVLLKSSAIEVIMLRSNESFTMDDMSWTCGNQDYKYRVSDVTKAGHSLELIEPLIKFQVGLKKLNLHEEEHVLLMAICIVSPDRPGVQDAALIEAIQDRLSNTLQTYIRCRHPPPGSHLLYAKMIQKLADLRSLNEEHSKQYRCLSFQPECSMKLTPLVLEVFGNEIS

For `CC(C)[C@@H](Nc1ccc(C(F)(F)F)cc1Cl)C(=O)OC(C#N)c1cccc(Oc2ccccc2)c1` (stereo not given in full), the Potency entry in test [1], in test [2], in test [3] and in test [8] was “inactive” throughout. Further, the activation in test [4] is 0.736% (inactive). The max response in test [5] was -1.14% (inactive); in test [6], -3.6% (inactive); in [7], -27.3% (inactive).
On to `CCCOc1nn(C(=O)NS(=O)(=O)c2ccccc2C(=O)OC)c(=O)n1C`, for which the Potency entry in [2], in [11], in [12], in test [3], in test [18] and in test [8] was “inactive” each time. Besides, the call in test [9] was inactive. Moreover, the max response in test [10] was 41%; in test [13], -18%; in test [14] it was -2.92% (inactive); in test [5], 0.0457% (inactive); in test [6] it was -11.6% (inactive); in test [7], -4.57% (inactive). In addition, the max response in [19] is 4.67% (inactive). Besides, the activity change % (negative = inhibition) in test [15] is 10.6% (inactive). In addition, the activation in test [16] was 0.234% (inactive); in test [17], -2.67% (inactive); in test [4], 0.148% (inactive).
Take `O=C(O)C(F)(F)C(F)(F)C(F)(F)C(F)(F)C(F)(F)C(F)(F)C(F)(F)C(F)(F)C(F)(F)F`: the Potency result in [1], in test [2], in [11], in test [20], in test [3] and in test [18] was “inactive” in each case. In test [8], the Potency result was “inactive”. Also, the compound was classed as inactive in [9]. The max response was 7.25% and 27.2% in test [10]; -7.72% in test [13]; 20.8% (inactive) in [14]; -0.9% (inactive) and 3.39% (inactive) in test [5]; -6.6% (inactive) and -12.4% (inactive) in test [6]; -5.33% (inactive) and -8.2% (inactive) in [7]. Further, the max response in test [19] is -0.489% (inactive) and -1.36% (inactive). Further, in [15], the activity change % (negative = inhibition) is -14.6% (inactive) and -11.9% (inactive). The activation was 5.35% (inactive) in test [16]; 1.39% (inactive) and -1.65% (inactive) in test [17].
With `CC1(C)[C@H](C=C(Cl)Cl)[C@H]1C(=O)O[C@H](C#N)c1ccc(F)c(Oc2ccccc2)c1`, the Potency result in test [1], in [2], in test [11], in test [12], in [3] and in test [18] was “inactive” throughout. In test [8], the Potency entry is “inactive”. Besides, in [9], the compound was called inactive. Besides, the max response in test [10] was 27%; in test [13], -5.65%; in test [14], -6.52% (inactive); in test [5], -0.256% (inactive) and -0.375% (inactive); in test [6], -5.83% (inactive) and -7.88% (inactive); in [7] it was -3.74% (inactive) and -16.6% (inactive). In [15], the activity change % (negative = inhibition) is -23.6% (inactive). In addition, the activation was -1.98% (inactive) and 0.257% (inactive) in [16]; 4.2% (inactive) in test [17]; 1.36% (inactive) and 3.44% (inactive) in test [4].
Consider `ClC1=C(Cl)[C@@]2(Cl)[C@H]3C[C@@H](Cl)[C@H](Cl)[C@H]3[C@@]1(Cl)C2(Cl)Cl`, for which the Potency result in [12] is “inactive”. Moreover, the max response in test [6] was -24.7% (inactive). In addition, the Potency in test [8] is 50.1 µM (active).
In the case of `CC1(C)[C@H](C(=O)O[C@H](C#N)c2cccc(Oc3ccccc3)c2)[C@@H]1C=C(Br)Br`, the result in test [9] was inactive. The max response in test [10] was 6.87%; in [5] it was -0.333% (inactive); in test [6], -10.6% (inactive). Moreover, the Potency entry in test [11], in test [20], in [3], in [18] and in test [8] was “inactive” in each case. Moreover, the figures for the activation in test [16] and in [4] were 3.18% (inactive) and -1.98% (inactive), respectively.
Consider `COC(=O)N(C(=O)N1COC2(C(=O)OC)Cc3cc(Cl)ccc3C2=N1)c1ccc(OC(F)(F)F)cc1` (stereo not given), for which the Potency result in test [1], in test [11], in [12], in test [18] and in test [8] was “inactive” each time. Moreover, the max response in [10] was 21%; in [5], -1.75% (inactive); in test [6] it was -4.11% (inactive). In [16], the activation is -1.52% (inactive).
